For some assays here: Potency and affinity values are given separately. Activity calls are given as the source filed them.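 How the source made its calls, unless noted: active means compound raising the membrane signal above positive-control mean plus 3 SD in both repeats, and a primary screen hit; inactive means the rest.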

We go through 7 compounds from PubChem BioAssay.

In assay [1] the test system is TRPC4 beta (transient receptor potential cation channel C4), mouse. The assay can be described thus: TRPC4 cation channel opening, retest – cell-based, Fluo4 calcium, HEK293 TRPC4beta/mu-opioid, duplicates, 10 µM, confirmation (AID 2426;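 active means fluorescence ratio normalized to control raised more than 50% in primary screen plus both repeat runs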;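 further: percent rise of integrated ratio over buffer wells lacking compound which define 0%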). Particulars: Fluo4 calcium fluorescence, at 10 µM; stronger effect = higher value.
Assay [2] deals with transient receptor potential cation channel C4 beta (TRPC4), mouse. Kind of assay: TRPC4 cation channel opening, second retest – cell-based, second round, Fluo4, HEK293 TRPC4beta/mu-opioid, 1 µM, confirmation (AID 2461;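 active means primary screen active and over 50% activation in each of two duplicate runs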;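 on activation: 0% = wells without test compound as baseline of integrated fluorescence ratio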). Particulars: Fluo4 calcium fluorescence, at 1 µM; stronger effect = higher value.
Assay [3] relates to TRPC4 (transient receptor potential cation channel C4 beta), mouse. The assay can be described thus: potentiation of DAMGO EC20 TRPC4 response – cell-based, second round, Fluo-4, HEK293 TRPC4beta/mu-opioid, 1 µM, confirmation (AID 2554;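 active means primary screen hit whose fluorescence ratio, in both repeats, exceeds the weak agonist control mean by 3 SD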). The note with it: DAMGO EC20, Fluo-4 calcium flux, at 1 µM; stronger effect = higher value.
Assay [4] deals with TRPC4 beta (transient receptor potential cation channel C4), mouse. The assay can be described thus: potentiation of DAMGO EC20 TRPC4 response – cell-based, Fluo-4, HEK293 TRPC4beta/mu-opioid, confirmation (AID 2555;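 active means primary screen hit whose calcium fluorescence ratio, in both repeats, exceeds the weak agonist control mean by 3 SD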). The note with it: DAMGO EC20, Fluo-4 calcium flux, at 10 µM; stronger effect = higher value. A general note: Calcium flux is commonly read through the fluorescence of an indicator in the cells.

For assay [5], the target named is Short transient receptor potential channel 4 (Mus musculus) (UniProt Q9QUQ5). Kind of assay: blockers of DAMGO-evoked TRPC4 calcium flux – cell-based, Fluo4, HEK293 TRPC4beta/mu-opioid, confirmation (AID 2636;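 active means calcium signal cut by more than 3 SD below the full-agonist control yet still positive, in both repeats and the earlier primary screen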). The note with it: at 10 µM; stronger effect = higher value.
Assay [6] has the same target. Kind of assay: blockers of DAMGO-evoked TRPC4 calcium flux – cell-based, second round, Fluo4, HEK293 TRPC4beta/mu-opioid, 1 µM, confirmation (AID 2637;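 active means calcium signal ratio cut to more than 3 SD under the fully stimulated control mean yet still positive, in both repeats and the primary screen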;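 on inhibition: percent of integrated ratio relative to wells lacking test compound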). The note with it: at 1 µM; stronger effect = higher value.
Assay [7] shares this target. Kind of assay: potentiation of DAMGO-evoked TRPC4 calcium signal – cell-based, HEK293 TRPC4/mu-opioid, Fluo-4 calcium, EC20 DAMGO, dose response (AID 434941;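 active means earlier screen potentiator hit that boosts the TRPC4 ion channel at some dose, with a dose response; inactive means no potentiation, no dose response, or not a prior hit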;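 further: calcium entry triggered by an EC20 dose of DAMGO at the co-expressed mu-opioid receptor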).
Assay [8] has the same target. The assay can be described thus: block of DAMGO-driven TRPC4 calcium entry – cell-based, HEK293 TRPC4/mu-opioid, Fluo-4 calcium, dose response (AID 434942;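 active means primary screen inhibitor hit that blocks the TRPC4 channel at some tested dose, yielding a dose curve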).
In assay [9] the target is Short transient receptor potential channel 6 (Mus musculus) (UniProt Q61143). The assay can be described thus: TRPC6 blockade by TRPC4 inhibitor hits – cell-based, HEK293, membrane potential dye, duplicate, selectivity assay for TRPC4 inhibitor project, confirmation (AID 434948;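 active means active in primary screen and both duplicates, each dropping signal beyond three positive-control SD with fluorescence still positive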). Particulars: HEK293 TRPC6, membrane potential dye fluorescence, at 10 µM, stimulated with maximal-effect acetylcholine; stronger effect = higher value.

The target is the same in assay [10]. The assay can be described thus: TRPC6 opening by TRPC4 activator hits – cell-based, HEK293, membrane potential dye, duplicate, selectivity assay for TRPC4 activator project, confirmation (AID 434950;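 active means membrane potential signal rise above negative control mean plus 3 SD in both duplicates, also active in the earlier TRPC4 screen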;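 further: 0% = buffer only wells and 100% = acetylcholine maximal-effect wells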). The note with it: HEK293 TRPC6, membrane potential fluorescence, at 10 µM; activation: stronger effect = higher value; outcome: activation.
Assay [11] has the same target. Kind of assay: positive modulators of mouse TRPC6 channel – HEK293 cells, membrane potential dye, duplicate, selectivity assay for TRPC4 potentiator project, confirmation (AID 434952). The note with it: HEK293 TRPC6, membrane potential dye fluorescence, at 10 µM, maximal acetylcholine added after compound; stronger effect = higher value.
The target of assay [12] is Short transient receptor potential channel 4 (Mus musculus) (UniProt Q9QUQ5). The assay can be described thus: calcium flux activators in TRPC4/5HT1a cells, counter-screen for TRPC4 activator project, cell-based, second counter screen, HEK293 TRPC4/5HT1a, Fluo-4 (AID 434977;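 active means calcium signal rise above buffer-control mean plus 5 SD in both duplicates, and also a hit in the primary screen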;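 on activation: plate controls were assay buffer for no effect and maximal serotonin response for full effect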). Particulars: Fluo-4 calcium flux, at 10 µM; stronger effect = higher value.
Assay [13] in a line: serotonin-gated TRPC4 signal block – cell-based, second counter screen, HEK293 TRPC4/5HT1a, Fluo-4, counter-screen for TRPC4 inhibitor project, confirmation (AID 434978;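 active means primary screen active whose calcium signal fell more than 3 SD beyond the full-serotonin control mean in both duplicate plates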;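 further: serotonin given first at submaximal then at maximal dose after compound preincubation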). Particulars: Fluo-4 calcium flux, at 10 µM, serotonin added to trigger calcium flux; stronger effect = higher value. (In general: Counterscreens check selectivity or assay interference.)
The subject of assay [14] is TRPC4 (mouse), co-expressed with 5HT1a in HEK293. The assay can be described thus: enhancement of serotonin-evoked TRPC4 response – cell-based, second counter screen, HEK293 TRPC4/5HT1a, Fluo-4, counter-screen for TRPC4 potentiator project, confirmation (AID 434979;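 active means signal rise over 3 SD above mean of control wells given weak agonist, in both repeats and first screen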). Particulars: Fluo-4 calcium flux, at 10 µM, serotonin added at its EC20 dose; stronger effect = higher value.
Assay [15] is described as follows: nonspecific calcium rise without TRPC4 – cell-based, HEK293 mu-opioid receptor line, counter-screen for TRPC4 activator project, confirmation (AID 449723;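 active means hit in primary screen, with calcium signal over 5 SD above buffer well mean in both duplicates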;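 further: counter screen cells carry the mu-opioid receptor alone and lack TRPC4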). Particulars: HEK293 mu-opioid cells, Fluo-4 calcium fluorescence, at 10 µM; stronger effect = higher value.
A short description of assay [16]: nonspecific potentiation of DAMGO calcium response – cell-based, HEK293 mu-opioid receptor line, counter-screen for TRPC4 allosteric potentiator project, confirmation (AID 449724;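 active means calcium signal rise more than 3 SD above the low-dose agonist control mean, in both duplicate plates and the primary screen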;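 further: HEK293 cells carrying mu-opioid receptor only with no TRPC4 channel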). Particulars: HEK293 mu-opioid receptor cells, Fluo-4 calcium flux, at 10 µM, compound added before EC20 DAMGO stimulus; stronger effect = higher value.
Assay [17] can be described thus: nonspecific flux increase, KCNQ1-free cells – parental CHO cells, counter-screen for KCNQ1 potentiator project (AID 493006;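 active means duplicate-averaged activation above buffer control mean plus 5 SD of those controls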). The note with it: parental CHO-K1 cells, FluxOR thallium flux, at 10 µM; stronger effect = higher value.
The target of assay [18] is Potassium voltage-gated channel subfamily KQT member 1 (Homo sapiens) (UniProt P51787). Kind of assay: enhancement of KCNQ1 channel thallium flux – FluxOR thallium flux, CHO cells, duplicates, confirmation (AID 493007;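 active means potentiation averaged over duplicate wells exceeding buffer-only control mean by more than 3 SD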;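 further: 0% = buffer-only wells and 100% = R-L3 activator control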). The note with it: KCNQ1 cell line, FluxOR thallium flux fluorescence, at 10 µM; stronger effect = higher value, % of reference activator effect, buffer zero.
Assay [19] has as its target Potassium voltage-gated channel subfamily KQT member 2 (Rattus norvegicus) (UniProt O88943). Kind of assay: KCNQ2 thallium flux enhancement – KCNQ2-CHO-K1 cells, selectivity assay for KCNQ1 potentiator project (AID 493009;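 active means mean duplicate potentiation above the buffer control mean plus 5 SD of buffer wells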;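 further: assay conditions were tuned for KCNQ1 rather than KCNQ2 modulators; signal is max minus min fluorescence divided by baseline after thallium stimulus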). Particulars: FluxOR thallium flux fluorescence, at 10 µM; stronger effect = higher value, scaled: buffer 0, activator control 100.
Assay [20] deals with Potassium voltage-gated channel subfamily KQT member 1 (Homo sapiens) (UniProt P51787). The assay can be described thus: KCNQ1 activators by electrophysiology – IonWorks patch clamp, KCNQ1-CHO cells, orthogonal assay for KCNQ1 potentiator project, confirmation (AID 493184;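 active means current rise at least 3 SD above the untreated control mean in each of two repeat wells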). The note with it: automated patch clamp current, at 10 µM; stronger effect = higher value.

Potassium voltage-gated channel subfamily KQT member 1 (Homo sapiens), sequence (P51787 whole entry, looked up): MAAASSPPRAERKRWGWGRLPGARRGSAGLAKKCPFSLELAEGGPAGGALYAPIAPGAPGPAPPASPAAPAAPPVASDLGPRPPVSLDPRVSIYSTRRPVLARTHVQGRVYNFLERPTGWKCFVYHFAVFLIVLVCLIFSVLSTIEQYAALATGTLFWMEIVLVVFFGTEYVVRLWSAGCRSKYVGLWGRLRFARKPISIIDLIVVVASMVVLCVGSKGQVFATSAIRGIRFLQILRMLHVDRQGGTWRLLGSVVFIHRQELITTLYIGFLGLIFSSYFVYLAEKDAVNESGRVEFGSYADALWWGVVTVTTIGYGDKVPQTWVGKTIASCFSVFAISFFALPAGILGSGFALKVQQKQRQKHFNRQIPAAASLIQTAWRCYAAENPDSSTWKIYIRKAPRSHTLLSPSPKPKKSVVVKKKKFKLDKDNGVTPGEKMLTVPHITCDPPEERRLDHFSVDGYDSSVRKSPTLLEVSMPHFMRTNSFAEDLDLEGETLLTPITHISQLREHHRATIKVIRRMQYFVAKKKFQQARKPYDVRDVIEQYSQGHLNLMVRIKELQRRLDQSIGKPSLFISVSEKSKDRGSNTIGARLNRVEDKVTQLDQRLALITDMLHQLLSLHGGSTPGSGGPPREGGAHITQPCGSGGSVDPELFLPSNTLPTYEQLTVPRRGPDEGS
Short transient receptor potential channel 6 (Mus musculus), sequence (Q61143 whole entry, looked up): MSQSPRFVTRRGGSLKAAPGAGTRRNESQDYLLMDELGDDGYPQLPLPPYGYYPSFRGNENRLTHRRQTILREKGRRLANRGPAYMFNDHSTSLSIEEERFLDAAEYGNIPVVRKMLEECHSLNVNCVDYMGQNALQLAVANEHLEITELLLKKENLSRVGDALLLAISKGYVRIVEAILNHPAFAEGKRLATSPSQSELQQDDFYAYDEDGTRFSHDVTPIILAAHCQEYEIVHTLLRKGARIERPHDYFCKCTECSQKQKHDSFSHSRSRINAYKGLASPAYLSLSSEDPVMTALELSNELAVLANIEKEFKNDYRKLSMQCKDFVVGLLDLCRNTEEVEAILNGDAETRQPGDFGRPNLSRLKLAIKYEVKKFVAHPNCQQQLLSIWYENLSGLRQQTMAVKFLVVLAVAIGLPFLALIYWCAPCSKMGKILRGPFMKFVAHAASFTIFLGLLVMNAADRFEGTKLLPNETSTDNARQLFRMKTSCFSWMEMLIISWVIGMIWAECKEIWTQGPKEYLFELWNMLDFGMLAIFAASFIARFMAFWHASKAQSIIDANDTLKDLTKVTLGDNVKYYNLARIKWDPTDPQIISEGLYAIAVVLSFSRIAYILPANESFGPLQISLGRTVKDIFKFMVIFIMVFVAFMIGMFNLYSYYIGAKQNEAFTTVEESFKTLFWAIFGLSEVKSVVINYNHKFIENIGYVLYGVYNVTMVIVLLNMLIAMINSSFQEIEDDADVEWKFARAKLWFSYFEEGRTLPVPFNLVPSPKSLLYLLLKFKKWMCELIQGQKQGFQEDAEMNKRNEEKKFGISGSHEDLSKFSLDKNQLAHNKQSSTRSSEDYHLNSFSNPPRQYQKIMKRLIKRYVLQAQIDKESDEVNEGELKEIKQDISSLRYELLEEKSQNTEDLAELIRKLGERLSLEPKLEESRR
Short transient receptor potential channel 4 (Mus musculus), sequence (Q9QUQ5 whole entry, looked up): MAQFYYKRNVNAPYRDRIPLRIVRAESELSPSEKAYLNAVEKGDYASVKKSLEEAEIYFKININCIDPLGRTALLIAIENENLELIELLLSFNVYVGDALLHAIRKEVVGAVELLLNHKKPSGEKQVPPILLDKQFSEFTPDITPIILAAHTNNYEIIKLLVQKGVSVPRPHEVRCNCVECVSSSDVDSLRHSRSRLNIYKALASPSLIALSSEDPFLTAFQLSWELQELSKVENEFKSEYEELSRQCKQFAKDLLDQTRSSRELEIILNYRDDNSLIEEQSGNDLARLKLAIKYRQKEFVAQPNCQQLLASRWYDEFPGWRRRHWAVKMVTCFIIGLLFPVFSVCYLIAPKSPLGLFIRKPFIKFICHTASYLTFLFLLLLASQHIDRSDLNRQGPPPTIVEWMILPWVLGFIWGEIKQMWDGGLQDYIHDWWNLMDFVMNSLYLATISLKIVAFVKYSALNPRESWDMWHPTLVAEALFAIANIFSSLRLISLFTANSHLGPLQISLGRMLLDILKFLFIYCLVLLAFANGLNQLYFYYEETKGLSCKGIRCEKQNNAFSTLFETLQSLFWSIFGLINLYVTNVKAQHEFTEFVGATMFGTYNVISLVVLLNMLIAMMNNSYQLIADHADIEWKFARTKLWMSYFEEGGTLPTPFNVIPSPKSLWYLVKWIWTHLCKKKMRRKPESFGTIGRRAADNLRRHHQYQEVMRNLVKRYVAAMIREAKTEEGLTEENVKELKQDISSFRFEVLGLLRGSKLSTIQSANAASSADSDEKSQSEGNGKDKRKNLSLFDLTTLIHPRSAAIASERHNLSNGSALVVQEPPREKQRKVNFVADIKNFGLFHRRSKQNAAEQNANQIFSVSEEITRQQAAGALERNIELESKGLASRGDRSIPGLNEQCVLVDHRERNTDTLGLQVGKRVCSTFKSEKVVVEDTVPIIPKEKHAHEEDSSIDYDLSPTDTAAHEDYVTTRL
Potassium voltage-gated channel subfamily KQT member 2 (Rattus norvegicus), sequence (O88943 whole entry, looked up): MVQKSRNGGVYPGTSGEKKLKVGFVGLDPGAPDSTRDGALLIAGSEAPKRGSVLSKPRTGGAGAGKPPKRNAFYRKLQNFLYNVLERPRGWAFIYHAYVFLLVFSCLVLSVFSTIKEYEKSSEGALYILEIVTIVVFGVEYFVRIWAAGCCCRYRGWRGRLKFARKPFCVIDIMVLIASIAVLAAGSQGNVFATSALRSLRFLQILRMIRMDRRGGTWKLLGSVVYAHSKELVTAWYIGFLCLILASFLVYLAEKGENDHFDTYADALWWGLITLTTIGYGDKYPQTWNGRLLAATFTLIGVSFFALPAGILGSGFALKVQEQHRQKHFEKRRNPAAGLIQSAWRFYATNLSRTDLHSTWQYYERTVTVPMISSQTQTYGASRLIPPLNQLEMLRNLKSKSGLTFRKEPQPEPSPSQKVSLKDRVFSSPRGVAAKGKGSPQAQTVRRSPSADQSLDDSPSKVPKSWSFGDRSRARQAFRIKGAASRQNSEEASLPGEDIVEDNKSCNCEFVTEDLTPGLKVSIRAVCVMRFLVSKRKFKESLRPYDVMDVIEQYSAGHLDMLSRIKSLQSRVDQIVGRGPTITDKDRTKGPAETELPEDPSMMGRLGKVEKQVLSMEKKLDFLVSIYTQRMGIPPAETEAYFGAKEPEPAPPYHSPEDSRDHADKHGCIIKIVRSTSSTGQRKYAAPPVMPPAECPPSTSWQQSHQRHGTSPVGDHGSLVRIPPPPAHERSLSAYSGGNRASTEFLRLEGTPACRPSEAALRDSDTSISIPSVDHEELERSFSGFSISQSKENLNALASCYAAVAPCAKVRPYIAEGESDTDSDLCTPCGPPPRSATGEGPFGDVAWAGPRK

For `Cc1ccccc1C(=O)NNC(=S)NC(=O)c1ccc(Cl)cc1Cl`, the activation in [1] was 293% (active); in [10] it was 35% (active); in [12], 182% (active); in assay [15], 84.2% (active). Besides, the result in [2], in [3], in [4], in assay [5], in assay [6] and in assay [7] was inactive. Further, the result in assay [8], in assay [9], in assay [11], in assay [13], in assay [14] and in assay [16] was inactive. Moreover, the result in assay [17] and in [20] was inactive. Moreover, the potentiation in [18] is 117% (active); in assay [19], 222% (active).

With `COc1ccc(C(=O)NC(=S)NNC(=O)c2cccc(C)c2)cc1`, the activation in [1] was 142% (active); in [10] it was 27% (active); in assay [12], 133% (active); in assay [15], 40.2% (active). Besides, the outcome in assay [2], in assay [3], in [4], in [5], in [6] and in [7] was inactive. The outcome in [8], in assay [9], in assay [11], in assay [13], in assay [14] and in assay [16] was inactive. For the same compound, the outcome in [17] and in assay [20] was inactive. In addition, the potentiation in [18] is 128% (active); in assay [19], 227% (active).

For the compound `CC(C)(C)C(=O)NC(=S)NNC(=O)C(c1ccccc1)c1ccccc1`, the activation was 286% (active) in [1], 46% (active) in assay [10], 158% (active) in assay [12] and 119% (active) in assay [15]. In addition, the result in assay [2], in [3], in assay [4], in [5], in assay [6] and in assay [7] was inactive. The result in assay [8], in assay [9], in [11], in [13], in assay [14] and in [16] was inactive. Moreover, the outcome in [17], in assay [19] and in [20] was inactive. Also, in assay [18], the potentiation is 22% (active).

Turning to `O=C(NC(=S)NNC(=O)c1ccco1)c1ccc(Br)cc1`, the values for the activation in assay [1], in assay [10] and in [12] were 149% (active), 32.5% (active) and 22.9% (active), respectively. In addition, the result in assay [2], in assay [3], in assay [4], in assay [5], in assay [6] and in assay [7] was inactive. Further, the call in [9], in assay [11], in [13], in assay [14], in assay [15] and in assay [16] was inactive.

On to `COc1ccc(C(CNC(=O)c2cccc3cccnc23)N(C)C)cc1` (stereo not given), for which the figures for the activation in [1] and in assay [10] were 132% (active) and 33% (active), respectively. The outcome in [2], in assay [3], in assay [4], in [5], in assay [7] and in assay [9] was inactive. Moreover, the result in assay [11], in [12], in assay [13], in assay [14], in assay [15] and in assay [16] was inactive. For the same compound, the inhibition in assay [6] is 80% (active).

Turning to `CN(C)C(CNC(=O)Cc1cccc(C(F)(F)F)c1)c1ccccc1` (stereo not given), the activation in assay [1] is 129% (active); in assay [2], 142% (active); in assay [10], 31% (active). The result in assay [3], in assay [4], in [5], in [6], in assay [7] and in assay [9] was inactive. Moreover, the outcome in assay [11], in [12], in assay [13], in assay [14], in assay [15] and in [16] was inactive.

For `COc1ccc(C(=O)NNC(=S)NC(=O)c2ccccc2)cc1`, the activation was 130% (active) in assay [1], 32% (active) in assay [10], 87.5% (active) in [12] and 32.5% (active) in [15]. In addition, the result in assay [2], in [3], in [4], in [5], in assay [6] and in assay [7] was inactive. The outcome in [8], in assay [9], in [11], in [13], in [14] and in [16] was inactive. For the same compound, the outcome in assay [17] and in assay [20] was inactive. For the same compound, the potentiation in assay [18] was 58.5% (active); in [19], 166% (active).

For orientation: inhibition means the change of the read-out against control, counted positive when it falls.
